Experimental data as given in PubChem BioAssay AID588382 (National Center for Advancing Translational Sciences (NCATS), 2011).
Values joined by “and” are separate entries in the source; they are usually repeats but may differ in a detail not shown here. Identical values can stand only once. The campaign covered roughly 1,300 compounds. About 150 (12%) were called active. Entries that show only a call come without a potency. Roughly 30% stayed inconclusive and do not appear here. The call rests on the fitted dose curve; in most records, active means well fitted cell-killing curve with a large enough effect; inconclusive means small, poorly fitted or top-dose-only effect, or effect the other way; inactive means flat fitted curve, though single readings scatter. Only a selection was taken, and actives are over-represented in it overall.

test: qHTS of small molecules that selectively kill Giardia lamblia: Hit Validation in HepG2 cytotox; conditions: cell viability; Potency: HepG2 cytotoxicity; series mostly up to 38.3 µM;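 further: compound exposure lasted overnight at 37 deg C; nearly all actives have a fitted effect of over 55% in size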
How it was run: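 Counterscreen cytotoxicity: ATPLite luminescence (15 min, room temperature) measured in HepG2 cells exposed overnight at 37 deg C to pin-transferred compound (23 nL) after overnight pre-incubation.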
Potency means the concentration at half of the fitted maximal effect.

| Compound | Potency |
| --- | --- |
| Cc1ccc(CNC(=O)c2ccc([N+](=O)[O-])o2)cc1 | inactive |
| O=C(Nc1ncccn1)c1ccc([N+](=O)[O-])o1 | inactive |
| CN(C(=O)CN1CCN(c2ccc([N+](=O)[O-])cn2)CC1)c1ccccc1 | inactive |
| CCOC(=O)N/N=C\c1ccc([N+](=O)[O-])s1 | inactive |
| COc1ccc(-c2cc3ccccc3oc2=O)cc1NC(=O)c1ccc([N+](=O)[O-])o1 | inactive |
| O=C(/C=C/c1ccc(O)c([N+](=O)[O-])c1)c1ccc2ccccc2c1 | inactive |
| OC(COc1cccc2ccccc12)CN1CCN(c2ccc(Cl)cc2)CC1 (stereo unspecified) | inactive |
| Cc1c(N=Nc2ccc(O)cc2)c(=O)n(-c2ccccc2)n1C | inactive |
| CC12CN3CC(C)(CN(C1)C3c1ccc([N+](=O)[O-])o1)C2 (stereo unspecified) | inactive |
| CCN(CC(=O)NCc1cccs1)C(=O)c1ccc([N+](=O)[O-])o1 | inactive |
| CCn1ncc([N+](=O)[O-])c1C(=O)Nc1nc2cccc(C)c2s1 | inactive |
| Cc1ncc([N+](=O)[O-])n1CCOC(=O)NC(Nc1ccc(F)cc1)C(Cl)(Cl)Cl (stereo unspecified) | inactive |
| COC(=O)N/N=C/c1ccc([N+](=O)[O-])s1 | inactive |
| CC1(C)Oc2cc3oc(-c4cc(O)cc(O)c4)cc3cc2CC1O (stereo unspecified) | 5.85 µM (active) |
| CCOc1ccc(-c2cc(C(=O)N3CCN(c4ccccn4)CC3)c3ccccc3n2)cc1 | 1.65 µM (active) and 414 nM (active) |
| O=C(COc1cccnc1[N+](=O)[O-])NCc1ccco1 | inactive |

| Compound | Potency |
| --- | --- |
| O=[n+]1c2c(n([O-])c3cc(Br)ccc31)CCCC2 | inactive |
| CCN(CC)CCOC(=O)c1ccc(N/C=C(/C#N)c2nc(-c3cc4ccccc4oc3=O)cs2)cc1 | inactive |
| Cc1ccc(C(=O)NC(=O)OCCn2c(C)cnc2[N+](=O)[O-])cc1 | inactive |
| CC(NC(=O)c1ccc(N(C)C)c([N+](=O)[O-])c1)c1ccc(-n2ccnc2)cc1 (stereo unspecified) | inactive |
| O=C1/C(=C/c2ccncc2)CCC/C1=C\c1ccncc1 | 4.14 µM (active) |
| COc1ccc(C(=O)c2c3ccccc3[n+]([O-])n2CCCN)cc1 | inactive |
| Cc1ccc(NC(C)C(=O)N/N=C/c2ccc([N+](=O)[O-])s2)cc1 (stereo unspecified) | inactive |
| CC(=O)NC(Cc1ccccc1F)C(=O)NC1CCN(c2ncccc2[N+](=O)[O-])CC1 (stereo unspecified) | inactive |
| Cc1ccc2nc(N/N=C\c3ccc([N+](=O)[O-])o3)nc(-c3ccccc3)c2c1 | inactive |
| COc1ccc2nc(COC(=O)c3cccc([N+](=O)[O-])c3)c(C(C)=O)[n+]([O-])c2c1 | inactive |
| Cc1nn(-c2nc3ccccc3[nH]2)c(=O)c2ccccc12 | 2.07 µM (active) |
| NCCCn1c(C(=O)c2ccc(Cl)cc2)c2ccc(C(F)(F)F)cc2[n+]1[O-] | inactive |
| O=[N+]([O-])c1nn(-c2ccccc2)[n+]([O-])c1N1CCN(c2ccccc2F)CC1 | inactive |
| Clc1ccc2c(N/N=C/c3ccccc3Br)ccnc2c1 | 14.7 µM (active) |
| COc1ccc(NC(C)C(=O)N/N=C/c2ccc([N+](=O)[O-])s2)cc1 (stereo unspecified) | inactive |
